# Assay outcomes as filed in PubChem BioAssay.
# Most compounds without a hit are left out; they make up all but 2.1% or so of the library.
# TDP43 rescue = rescues yeast growth from TDP-43 toxicity. AID 652104. TDP-43 expressing yeast growth rescue, BacTiter-Glo, 24 h. Potency, µM (top dose mostly 46.1 µM), without a hit: top-dose growth rescue (activation), usual class: activators. actives 1.8% (n = 410,000); note: % of control where 0% means no effect; nearly all actives have a fitted effect of over 50% in size
#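 Growth rescue of TDP-43-toxic yeast measured as ATP luminescence (BacTiter-Glo). Cells grown to mid-log in raffinose, induced in galactose at OD600=0.02, exposed to compound 24 hr at 30 deg C.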
# Abeta yeast res = restores growth of yeast expressing A-beta42 peptide; Potency, µM (doses to about 46.1 µM), hits mostly activators; yeast expressing A-beta42, growth rescue, OD600, 48 h; response scale: 0% DMSO, 100% iron-clioquinol control; actives 0.063% (n = 410,000); AID 1347071; note: nearly all actives have a fitted effect of over 55% in size
#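 Yeast A-beta toxicity model in growth medium with pinned compounds, 48 h at 30 C; growth read as absorbance at 600 nm. Normalized to FeCl3/clioquinol equimolar mix (positive) and DMSO (negative).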
# aSyn yeast inh = inhibitors of alpha-synuclein toxicity in yeast. Potency, µM (top dose mostly 46.1 µM), for the others: at the top dose growth rescue (activation), usual class: activators. actives 0.14% (n = 370,000). Yeast expressing alpha-synuclein, growth rescue, BacTiter-Glo, 24 h; note: % of control where 0% means no effect; nearly all actives have a fitted effect of over 65% in size
#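 Rescue of yeast growth: cells expressing toxic alpha-synuclein, induced in galactose at OD600 0.02, incubated with compound 24 h at 30 C. ATP luminescence quantified growth; inhibitors of toxicity appear as activators.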
# FUS yeast rescue = rescues growth of FUS-expressing yeast | S. cerevisiae FUS-expressing, growth rescue, OD600, 24 h | Potency, µM (series often up to 76.6 µM), actives largely listed as activators | actives 0.24% (n = 390,000);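 note: plate controls were DMSO vehicle for no effect and reference control for full effect; nearly all actives have a fitted effect of over 55% in size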
#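 Read-out: OD at 600 nm after 24hr at 30C, reporting rescue of FUS-induced yeast toxicity. Cells at OD 0.005 in galactose (2%) minimal medium; compounds tested in a dilution series; CP55940 titration from 92uM final as control.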
# Starred values were filed as active, the others as inactive; i = inactive; ? = inconclusive; . = no result given; [ ] = dose if it differs, or a comment. Calls come from the whole dose curve; as a rule, active = well fitted curve in the direction sought with a large enough effect; inconclusive = small, poorly fitted or top-dose-only effect, or another doubt; inactive = no such curve, though single readings can be large; an effect the other way counts as inactive or inconclusive. Potency is the fitted concentration of half-maximal effect.
SMILES,TDP43 rescue,Abeta yeast res,aSyn yeast inh,FUS yeast rescue
COC(=O)[C@@]12CCCCC3=C1N(CCC3)C(=O)[C@H]2CC(=O)NCc1ccccc1,.,.,.,i
Cc1ccc(NC(=O)CCSc2nnc(C)s2)cc1,15%,i,2%,i
CCC(=O)N1CCc2cc(CNS(=O)(=O)c3ccc(C(C)C)cc3)ccc21,20µM*,i,.,i
Cc1ccccc1OCC(=O)NNC(=S)NC(=O)c1ccccc1[N+](=O)[O-],0%,i,0%,i
Clc1nc2c(-c3ccccc3)nnn2c2ccccc12,6.3µM*,i,-16%,i
O=C(COc1ccc(Br)cc1Cl)Nc1ncn[nH]1,4%,i,.,i
N/C(=N\OC(=O)c1cnn(-c2ccccc2)c1C(F)(F)F)c1cc(C(F)(F)F)cc(C(F)(F)F)c1,-9%,i,0%,i
CCc1ccc(-n2nc3cc(C)c(NC(=O)c4cccc5ccccc45)cc3n2)cc1,14%,i,.,i
COc1ccc(C(=O)O/N=C(\N)c2ccc(Cl)cc2)cc1,?,i,-40%,i
CCc1ccc(NS(=O)(=O)c2[nH]ncc2C(=O)OC)cc1,19%,i,.,i
COc1ccccc1NC(=O)Cc1coc2cc(C)ccc12,11µM*,i,5%,i
CCc1ccccc1NC(=O)CSc1nnc(COc2ccccc2Cl)o1,16µM*,i,.,i
CN(C(=O)c1ccc(NC(=O)Cc2cccc(NC(=O)C3CCCN(C(=O)C4CCCCC4)C3)c2)cc1)C1CCCC1 (stereo not given),10%,i,-2%,28µM*
CC(C)c1ccc(/C=C(\c2nc3ccccc3[nH]2)S(=O)(=O)c2ccccc2)cc1,25%,i,9%,i
Cc1ccc(S(=O)(=O)N2CCCc3cc(NS(=O)(=O)c4cc(F)ccc4F)ccc32)cc1,21%[9.22 µM],i,.,i
CCn1c(COc2cccc(C)c2)nnc1SCC(=O)Nc1cccc(C(=O)O)c1,5%,i,-1%,i
CN(Cc1ccco1)S(=O)(=O)c1ccc(CN2C(=O)c3cccnc3C2=O)s1,18µM*,i,?,i
Cc1ccc(/C=C/C(=O)N2CCC(c3nc4ccccc4o3)CC2)cc1,6%,i,.,i
COc1ccc(OC)c(S(=O)(=O)N2CCCC(c3noc(-c4ccc(C)cc4)n3)C2)c1 (stereo not given),.,.,.,i
CCOC(=O)[C@H]1[C@H]2COc3ccc(Br)cc3[C@@H]2N2C(=O)c3cc(F)c(F)cc3NC(=O)[C@@]12C,29%,i,1%,28µM*
CC(C)C(=O)N(c1ccc2oc(=O)sc2c1)S(=O)(=O)c1cccs1,8%,i,6%,i
C=C1C[C@@]23CC[C@H]4[C@@](C)(CCC[C@@]4(C)C(=O)O)[C@@H]2CC[C@]1(O)C3,.,.,0%,.
CCCc1cc(=O)[nH]c(-n2[nH]c3c(c2=O)CCCC3)n1,-19%,?,25µM*,i
CCN(CC)c1ccc(/C=C/c2sc3ccccc3[n+]2CCCCI)cc1,.,.,-58%,.
C=C1C=C(C(F)F)n2ncc(C(=O)N3CCN(c4ccccc4)CC3)c2N1,.,.,0%,.
SMILES,TDP43 rescue,Abeta yeast res,aSyn yeast inh,FUS yeast rescue
CCN1CCN(c2ccc(NC(=O)CCc3c(C)nc4c(-c5ccccc5)c(C)nn4c3C)cc2)CC1,17%,i,-4%,i
CCn1c(=NC(=O)CSC(C)=O)sc2cc(OC)ccc21,14µM*,?,4%,i
COc1ccc(-c2cccc(NC(=O)COc3ccc(Cl)cc3)c2)nn1,11µM*,i,-11%,i
CCCCN(C)c1nc(C)nc2c1nnn2Cc1ccccc1,.,.,.,i
CCOc1ccc(NS(=O)(=O)c2ccc(-c3cnc(C4CC4)o3)cc2)cc1,35µM*,.,?,?
CCCOc1ccc(C(=O)Nc2ccc3oc(-c4ccncc4)nc3c2)cc1,20%,i,.,i
COC(=O)c1ccc2nc(-c3ccc(OC)c(OC)c3)c(Cc3cccc(F)c3)n2c1,35µM*,i,24%,i
O=C(CSc1ccc2c(c1)OCCO2)Nc1ccc(Br)cn1,13µM*,i,2%,i
CNc1cc[n+](C)c2ccccc12,.,.,29%,.
CC(=O)N1CCc2cc(S(=O)(=O)NC3CCN(C(=O)CCl)CC3)ccc21,.,.,.,i
Brc1ccc(CSc2nnc(Cc3c[nH]c4ccccc34)o2)cc1,8.9µM*,i,0%,.
COC(=O)c1ccccc1NC(=S)NC(=O)c1ccc(C)cc1,20µM*,i,-18%,.
O=C(COc1ccc(Cl)cc1)NCC(c1cccs1)S(=O)(=O)c1ccc(F)cc1 (stereo not given),?,i,.,i
CCOc1ncccc1C(=O)Nc1ccc(Cl)cc1,11µM*,i,-6%,i
COc1ccc(OC)c(-c2csc(NC(=O)Cc3ccc(F)cc3)n2)c1,14µM*,i,5%,i
Cc1ccc2nc(NC(=O)C3=NN(c4ccccc4)C(=O)CC3)sc2c1,16µM*,i,-1%,?
CCOC(=O)C1C(=O)C=C(c2ccc([N+](=O)[O-])cc2)CC1c1ccccc1 (stereo not given),20µM*,i,9%,i
Cc1ccc(Cl)cc1N(C)C(=O)c1cc2ccc3cccnc3c2[nH]1,25µM*,i,.,?
C[C@@H]1CN([C@H](C)CO)C(=O)c2cc(/C=C/c3ccccc3)cnc2O[C@H]1CN(C)C(=O)NC1CCCCC1,12%,i,2%,i
CCCn1c(NC(=O)c2cccc(S(=O)(=O)N3CCCC3)c2)nc2ccccc21,22µM*,i,1%,?
Clc1ccc(-c2noc3ncnc(NC4CCCCC4)c23)cc1,35µM*,i,.,i
CCOC(=O)N1CCC(NC(=O)c2ccc3c(c2)N(Cc2ccccc2)C(=O)c2ccccc2S3(=O)=O)CC1,23%,i,.,?
Cc1ccc(CCC(=O)Nc2ccc(Br)cc2)o1,28%,i,-5%,i
Cc1cccc(-n2nc([N+](=O)[O-])c(=NCc3cccnc3)n2O)c1,?,i,-12%,i
COc1ccc2nc(N3CCN(C(=O)c4ccco4)CC3)sc2c1,20µM*,i,.,i
